# Data published in PubChem BioAssay AID1745845 (National Center for Advancing Translational Sciences (NCATS), 2022).
# Several values for one entry are separate records, joined by “and”; a condition that tells them apart may be missing. Identical values can stand only once. Screen size: about 360,000 compounds; about 2,600 (0.72%) were called active. Roughly 5% stayed inconclusive and do not appear here. The call rests on the fitted dose curve; in most records, active means well fitted inhibition curve with a large enough effect; inconclusive means small, poorly fitted or top-dose-only effect; inactive means no such curve, though single readings can be large or run the other way. This excerpt belongs to a sample that is enriched for actives. The source holds several records for some structures; these can differ, active in one and inactive in another.
# Test: Primary qHTS for Inhibitors of ATXN expression; further: nearly all actives have a fitted effect of over 55% in size
# Conditions: HEK-293 ATXN2-luciferase reporter, luminescence, 24 h; series mostly up to 57 µM; activity change, negative = inhibition: at the top concentration
# Procedure, shortened: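 ATXN2-luciferase reporter cells (luciferase flanked by upstream and downstream ATXN2 gene portions) were treated 24 h at 37 °C with compounds at up to 57 uM. SteadyGlo luminescence gave expression; GF-AFC fluorescence gave viability.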
# On the % scale 0 is the no-effect control and ±100 the full control effect; potency means the concentration at half of the fitted maximal effect.
Structure (SMILES),"activity change, negative = inhibition",Potency
Oc1c(Cl)cc(Cl)c(Cl)c1Cc1c(O)c(Cl)cc(Cl)c1Cl,,28.2 µM (active)
Fc1ccc2[nH]c3c(N4CCN(Cc5ccc6c(c5)OCO6)CC4)ncnc3c2c1,,14.1 µM (active)
CSCCC(c1nnnn1Cc1ccccc1)N1CCN(C/C=C/c2ccccc2)CC1 (centres undefined),-23.7% (inactive),
CCc1nc2c(cnn2-c2ccc(C)cc2)c(=O)n1-c1ccc(C)cc1,8.05% (inactive),
CSc1nc(-c2ccc(F)cc2)nc2c1Cc1c(CO)cnc(C)c1O2,0.751% (inactive),
COc1cc2c(cc1OC)CN(CC(=O)Nc1ccc(F)cc1)CC2,-13.5% (inactive),
COc1ccc(OC)c(NC(=O)/C=C/c2ccc(C)o2)c1,4.77% (inactive),
COc1cccc(NC(=O)C2CCN(c3cc(C)nc4c(-c5ccc(Cl)cc5)c(C)nn34)CC2)c1,4.91% (inactive),
CC(C)CC(=O)NCC(c1ccc2c(c1)OCO2)N1CCN(c2ccc(F)cc2)CC1 (centres undefined),-12.6% (inactive),
COC(=O)c1c(NC(=O)CCCOc2ccccc2)sc2c1CCC(C)C2 (centres undefined),1.43% (inactive),
Cc1cc(NC(=O)/C=C/C(=O)N(CC(=O)NC2CCCC2)c2ccc(F)cc2)no1,-16.6% (inactive),
COc1ccc(CCNC(=O)CCc2ccccc2O)cc1OC,-8.28% (inactive),
COc1ccc(Cc2nnc(SC)[nH]c2=O)cc1,-0.583% (inactive),
CC(=O)NC(c1cccs1)c1cc(Br)c2cccnc2c1O (centres undefined),,5.01 µM (active)
O=C(Nc1cccc2cccnc12)c1cccc2c(Br)cccc12,8.25% (inactive),
Cc1cc2ccccc2n1CCNC(=O)c1ccc(F)cc1,5.13% (inactive),
Cc1cc(C)cc(NS(=O)(=O)c2cc3c(cc2C)NC(=O)CO3)c1,-22.7% (inactive),
CO[C@H]1C=CO[C@@]2(C)Oc3c(C)c(O)c4c(O)c(c(/C=N/N5CCN(C)CC5)c(O)c4c3C2=O)NC(=O)/C(C)=C\C=C[C@H](C)[C@H](O)[C@@H](C)[C@@H](O)[C@@H](C)[C@H](OC(C)=O)[C@@H]1C,16.3% (inactive),
C=CCn1c(COc2cccc3cccnc23)nnc1SCC(=O)OC,9.7% (inactive),
Cc1ccccc1CSCCNC(=O)C1CCN(S(=O)(=O)Cc2ccccc2)CC1,-4.49% (inactive),
Cc1cc(Br)ccc1NC(=O)Cn1cnc2sc(C)c(S(=O)(=O)N3CCN(C)CC3)c2c1=O,12.6% (inactive),
CCOC(=O)C1CCN(c2nc3c(S(=O)(=O)c4ccc(CC)cc4)nnn3c3ccc(Cl)cc23)CC1,7.33% (inactive),
Cc1oc2ccc(O)c(CN3CCCCC3)c2c1C(=O)Nc1cccc(C(F)(F)F)c1,,28.2 µM (active)
O=C(Nc1ccc(O)c(-c2nc3ccccc3o2)c1)c1ccc(-c2cccc(Cl)c2)o1,-8.53% (inactive),

Structure (SMILES),"activity change, negative = inhibition",Potency
N#Cc1ccccc1NC(=O)COc1c(Br)cc(Br)c2cccnc12,-35.6% (inactive),
Cc1ccc2[nH]c(=O)c(CN(CC3COCCO3)C(=O)Nc3ccccc3C)cc2c1 (centres undefined),-15.9% (inactive),
N#Cc1ccccc1Cn1cnc2nc3c(cc2c1=O)CCCC3,15.7% (inactive),
CCOc1ccc(CCNC(=O)c2cc3c(=O)n(C)c4ccccc4c3n2C)cc1,-18.4% (inactive),
Cc1cc([N+](=O)[O-])ccc1NCc1cccc([N+](=O)[O-])c1,-16.2% (inactive),
NC(=O)C1(Nc2ccccc2Cl)CCCC1,-7.8% (inactive),
CC1CCCCN1S(=O)(=O)c1ccc(F)c(C(=O)Nc2ccccc2C(F)(F)F)c1 (centres undefined),5.86% (inactive),
CNN/C(N=Cc1ccc([N+](=O)[O-])s1)=N\S(=O)(=O)c1cc(C)c(Cl)cc1SCc1ccccc1,4.25% (inactive),
CC1=C(C(=O)N(C(C)C)C(C)C)CC(CC(=O)NCCCCc2ccccc2)C(=O)N1CCC1=CCCCC1 (centres undefined),-11.7% (inactive),
COc1ccc2c(c1)c(=Cc1ccc(N(C)C)cc1)c1cc(-c3ccccc3)[n+](C)n12,,8.91 µM (active)
COc1ccc(CNc2nc(-c3ccccc3)nn2C(=O)c2ccccc2OC)cc1,11.6% (inactive),
Cc1onc(C(=O)NCc2ccc(F)cc2)c1[N+](=O)[O-],-8.25% (inactive),
Oc1ccc2ccccc2c1N=Nc1nccs1,,3.55 µM (active)
CCCCN(CCCC)CCC(O)c1cc2c(Cl)cc(Cl)cc2c2cc(C(F)(F)F)ccc12 (centres undefined),,inactive and 31.6 µM (active)
COc1cccc2sc(N(CCCN(C)C)C(=O)C(c3ccccc3)c3ccccc3)nc12,,22.4 µM (active)
CCCC(O)(CCC)C(=O)NN(C(=O)CCl)c1cccc(C)c1,,21.2 µM (active)
COC(=O)c1ccccc1NC(=O)c1cc(-c2ccccc2O)no1,-7.07% (inactive),
COc1cc(NC(=O)CN2CCN(S(=O)(=O)c3ccc(Br)cc3)CC2)cc(OC)c1,2.9% (inactive),
CCCCC(O)(CCCC)C(=O)NN(C(=O)CCl)c1ccccc1,-25.2% (inactive),
O=[N+]([O-])c1ccccc1/C=C/CN1CCC(O)CC1,-12.1% (inactive),
CN(C)CCNC(=O)c1ccc(Cl)c2cc3ccccc3nc12,,8.91 µM (active)
CCOC(=O)c1c(C)[nH]c(C)c1S(=O)(=O)N1CCCC(C(=O)NCc2ccccc2Cl)C1 (centres undefined),13.6% (inactive),
COc1ccc(-c2nc3ccccc3o2)cc1NC(=O)c1cc([N+](=O)[O-])ccc1N1CCOCC1,14.3% (inactive),
CC(C)(C)c1cc(C(=O)NN)n(Cc2ccc(Cl)cc2Cl)n1,,12.6 µM (active)

Structure (SMILES),"activity change, negative = inhibition",Potency
Cc1cc(Br)cn2c(Cc3cccc(F)c3)c(-c3cccc(Br)c3)nc12,0% (inactive),
CO[C@H]1C[C@@H]2CC[C@@H](C)[C@@](O)(O2)C(=O)C(=O)N2CCCC[C@@H]2C(=O)O[C@H]([C@@H](C)C[C@@H]2CC[C@H](O)[C@H](OC)C2)CC(=O)[C@H](C)C=C(C)[C@@H](O)[C@@H](OC)C(=O)[C@H](C)C[C@H](C)C=CC=CC=C1C,0.805% (inactive),
O=C1NCCc2[nH]c(-c3ccncc3)cc21,,6.11 µM (active)
O=[N+]([O-])c1ccccc1/C=C/CN1CCCC(CO)C1 (centres undefined),-14.6% (inactive),
CC(C)(C)c1nc(-c2cccc(NS(=O)(=O)c3c(F)cccc3F)c2F)c(-c2ccnc(N)n2)s1,-14.8% (inactive),
Cc1c(Cl)cccc1NC(=O)C(=O)NCCc1csc2nc(-c3ccccc3F)nn12,-5.63% (inactive),
CC(C)(C)OC(=O)N1CCC(c2c(C(=O)Nc3ccc4c(c3)OCO4)cnn2-c2ccccc2)CC1,-3.01% (inactive),
Cc1ccccc1-n1c(=O)c2ccccc2n(Cc2ccc(F)cc2)c1=O,-10.8% (inactive),
c1cncc(CN2CCC(n3ncc4c(N5CCOCC5)nc(-c5ccc6[nH]ccc6c5)nc43)CC2)c1,,21.7 µM (active)
CC(C)(O)C(=O)NN(C(=O)c1ccccc1)c1cccc(Br)c1,-5.23% (inactive),
CCCCN(CC)C(=S)Nc1ccc2nc3n(c(=O)c2c1)CCCCC3,1.25% (inactive),
CC(=O)c1cccc(NC(=O)c2nc(-c3ccccc3)n(-c3cccc(C)c3)n2)c1,-32.6% (inactive),
CC(C)CCNC(=O)CSc1nc2ccccc2nc1Cc1ccc(Cl)cc1,8.32% (inactive),
O=C(CN1C(=O)c2ccccc2S1(=O)=O)N1CCc2ccccc21,,2.51 µM (active)
CCCCNC(=O)C1CCCN(c2nnc(C)c3c(C)n(-c4ccc(Cl)cc4)nc23)C1 (centres undefined),-7.69% (inactive),
CC(=O)N(CN1C(=O)C2CC=CCC2C1=O)c1cccc(Cl)c1 (centres undefined),-7% (inactive),
COc1cccc(NC(=O)Cn2c(=O)cc(C)c3c(C)nn(-c4cccc(F)c4)c32)c1,10.1% (inactive),
COc1cc(OC)c2ccc(=O)oc2c1C(CCN1CCN(c2ccccc2)CC1)c1ccc2c(c1)OCO2 (centres undefined),-17.9% (inactive),
Cc1cc(N/C=C\C(=O)c2ccc(Cl)c(Cl)c2)no1,19% (inactive),
Cc1ccccc1Cn1nc(C)c(NC(=O)c2cc(-c3ccc(F)cc3)on2)c1C,-0.902% (inactive),
CC(C)(C)c1cc(C(=O)O)c(NC(=O)Nc2ccc3[nH]ncc3c2)s1,-0.034% (inactive),
CCOc1cc2ccccc2cc1C(=O)Nc1ccccn1,6.94% (inactive),
CC=CCC=CCCC(=O)[C@H]1O[C@@H]1C(N)=O,6.5% (inactive),
COc1ccc(-n2nc3c(N4CCC(C(=O)NCc5ccccc5)CC4)nnc(C)c3c2C)cc1,-22.4% (inactive),

Structure (SMILES),"activity change, negative = inhibition",Potency
Cc1cc(C)c2nc3nc(C)cc(C)c3c(N)c2c1,,25.1 µM (active)
CCCN1CCN(CCCNC(=O)Cn2nc(CC)n3c(cc4occc43)c2=O)CC1,32.1% (inactive),
CC(C)OC(=O)c1ccc(NCc2cc(O)ccc2O)cc1Cl,,17.8 µM (active)
CCC(=O)N(CCc1ccccc1)Cc1cc2cc(C)ccc2[nH]c1=O,5.99% (inactive),
CON=C(C(=O)N[C@@H]1C(=O)N2C(C(=O)OCOC(=O)C(C)(C)C)=C(C=Cc3scnc3C)CS[C@H]12)c1csc(N)n1,6.17% (inactive),
CCOC(=O)C1CCN(c2csc3ccc(C)cc3c2=O)CC1,18.8% (inactive),
CC1CCCN(C(=O)CN2C(=O)c3ccccc3S2(=O)=O)C1 (centres undefined),2.01% (inactive),
Cc1ccc(CNC(=O)CCc2c(C)nc3c(c(C)nn3-c3ccccc3)c2C)cc1,5.92% (inactive),
COc1ccc(CNC(=O)CSc2nc3ccccc3nc2Cc2ccccc2)cc1,6.56% (inactive),
C[C@H]1C[C@H]2[C@@H]3CCC4=CC(=O)C=C[C@]4(C)[C@@H]3C(=O)C[C@]2(C)[C@@]1(O)C(=O)CO,-1.21% (inactive),
COc1cccc(CNCCc2c[nH]c3ccccc23)c1OCc1ccccc1F,,20 µM (active)
CCOc1ccc(-c2nonc2NC(=O)c2oc3ccc(C)cc3c2C)cc1OCC,9.19% (inactive),
Cc1cc(Nc2cc(CN3CCOCC3)c3nc(C)c(Cc4ccc(Cl)cc4F)n3n2)n[nH]1,,19.3 µM (active)
CC(OC(=O)c1ccc([N+](=O)[O-])cc1)C(=O)NCC1CCCCC1 (centres undefined),-4.37% (inactive),
Cc1cc(NC(=O)CCC(=O)N(c2cccc(F)c2)C(C(=O)NC2CCCC2)c2ccncc2)no1 (centres undefined),-5.11% (inactive),
Cc1ccc2nc(CNC(=O)c3ccccc3)[nH]c2c1,71.8% (inactive),
CCOc1ccc(OCC)c(NC(=O)c2c(C)nn(-c3ccccc3)c2-n2cccc2)c1,31.2% (inactive),
Cc1ccc(-n2ncc3c(=O)n(Cc4cccc(C(F)(F)F)c4)cnc32)cc1C,9.19% (inactive),
CC1=CC(C)(C)Nc2ccc(OC(=O)C(Cc3ccccc3)N3C(=O)C4CCCCC4C3=O)cc21 (centres undefined),-33.8% (inactive),
O=C(Nc1cccc(-c2cccc(Cl)c2)c1)C1CCN(C2CCC2)CC1,,28.2 µM (active)
NC(=O)C(=O)N/N=C/c1ccc([N+](=O)[O-])o1,-10.7% (inactive),
CN(C)S(=O)(=O)c1ccc(Oc2ccc(S(=O)(=O)N(C)C)cc2)cc1,-15.9% (inactive),
